mHTT-CaM PPI inh: inhibitors of human mutant huntingtin-calmodulin interaction | hit rate 3.6% among 190,000 | inhibition, % at 15 µM | AlphaScreen His-mHTT/GST-CaM binding, luminescence | AID 1671202 | P42858;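 also: 0% = both proteins with DMSO and 100% = one protein alone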
Target sequence (P42858 whole entry, looked up, stated change not applied): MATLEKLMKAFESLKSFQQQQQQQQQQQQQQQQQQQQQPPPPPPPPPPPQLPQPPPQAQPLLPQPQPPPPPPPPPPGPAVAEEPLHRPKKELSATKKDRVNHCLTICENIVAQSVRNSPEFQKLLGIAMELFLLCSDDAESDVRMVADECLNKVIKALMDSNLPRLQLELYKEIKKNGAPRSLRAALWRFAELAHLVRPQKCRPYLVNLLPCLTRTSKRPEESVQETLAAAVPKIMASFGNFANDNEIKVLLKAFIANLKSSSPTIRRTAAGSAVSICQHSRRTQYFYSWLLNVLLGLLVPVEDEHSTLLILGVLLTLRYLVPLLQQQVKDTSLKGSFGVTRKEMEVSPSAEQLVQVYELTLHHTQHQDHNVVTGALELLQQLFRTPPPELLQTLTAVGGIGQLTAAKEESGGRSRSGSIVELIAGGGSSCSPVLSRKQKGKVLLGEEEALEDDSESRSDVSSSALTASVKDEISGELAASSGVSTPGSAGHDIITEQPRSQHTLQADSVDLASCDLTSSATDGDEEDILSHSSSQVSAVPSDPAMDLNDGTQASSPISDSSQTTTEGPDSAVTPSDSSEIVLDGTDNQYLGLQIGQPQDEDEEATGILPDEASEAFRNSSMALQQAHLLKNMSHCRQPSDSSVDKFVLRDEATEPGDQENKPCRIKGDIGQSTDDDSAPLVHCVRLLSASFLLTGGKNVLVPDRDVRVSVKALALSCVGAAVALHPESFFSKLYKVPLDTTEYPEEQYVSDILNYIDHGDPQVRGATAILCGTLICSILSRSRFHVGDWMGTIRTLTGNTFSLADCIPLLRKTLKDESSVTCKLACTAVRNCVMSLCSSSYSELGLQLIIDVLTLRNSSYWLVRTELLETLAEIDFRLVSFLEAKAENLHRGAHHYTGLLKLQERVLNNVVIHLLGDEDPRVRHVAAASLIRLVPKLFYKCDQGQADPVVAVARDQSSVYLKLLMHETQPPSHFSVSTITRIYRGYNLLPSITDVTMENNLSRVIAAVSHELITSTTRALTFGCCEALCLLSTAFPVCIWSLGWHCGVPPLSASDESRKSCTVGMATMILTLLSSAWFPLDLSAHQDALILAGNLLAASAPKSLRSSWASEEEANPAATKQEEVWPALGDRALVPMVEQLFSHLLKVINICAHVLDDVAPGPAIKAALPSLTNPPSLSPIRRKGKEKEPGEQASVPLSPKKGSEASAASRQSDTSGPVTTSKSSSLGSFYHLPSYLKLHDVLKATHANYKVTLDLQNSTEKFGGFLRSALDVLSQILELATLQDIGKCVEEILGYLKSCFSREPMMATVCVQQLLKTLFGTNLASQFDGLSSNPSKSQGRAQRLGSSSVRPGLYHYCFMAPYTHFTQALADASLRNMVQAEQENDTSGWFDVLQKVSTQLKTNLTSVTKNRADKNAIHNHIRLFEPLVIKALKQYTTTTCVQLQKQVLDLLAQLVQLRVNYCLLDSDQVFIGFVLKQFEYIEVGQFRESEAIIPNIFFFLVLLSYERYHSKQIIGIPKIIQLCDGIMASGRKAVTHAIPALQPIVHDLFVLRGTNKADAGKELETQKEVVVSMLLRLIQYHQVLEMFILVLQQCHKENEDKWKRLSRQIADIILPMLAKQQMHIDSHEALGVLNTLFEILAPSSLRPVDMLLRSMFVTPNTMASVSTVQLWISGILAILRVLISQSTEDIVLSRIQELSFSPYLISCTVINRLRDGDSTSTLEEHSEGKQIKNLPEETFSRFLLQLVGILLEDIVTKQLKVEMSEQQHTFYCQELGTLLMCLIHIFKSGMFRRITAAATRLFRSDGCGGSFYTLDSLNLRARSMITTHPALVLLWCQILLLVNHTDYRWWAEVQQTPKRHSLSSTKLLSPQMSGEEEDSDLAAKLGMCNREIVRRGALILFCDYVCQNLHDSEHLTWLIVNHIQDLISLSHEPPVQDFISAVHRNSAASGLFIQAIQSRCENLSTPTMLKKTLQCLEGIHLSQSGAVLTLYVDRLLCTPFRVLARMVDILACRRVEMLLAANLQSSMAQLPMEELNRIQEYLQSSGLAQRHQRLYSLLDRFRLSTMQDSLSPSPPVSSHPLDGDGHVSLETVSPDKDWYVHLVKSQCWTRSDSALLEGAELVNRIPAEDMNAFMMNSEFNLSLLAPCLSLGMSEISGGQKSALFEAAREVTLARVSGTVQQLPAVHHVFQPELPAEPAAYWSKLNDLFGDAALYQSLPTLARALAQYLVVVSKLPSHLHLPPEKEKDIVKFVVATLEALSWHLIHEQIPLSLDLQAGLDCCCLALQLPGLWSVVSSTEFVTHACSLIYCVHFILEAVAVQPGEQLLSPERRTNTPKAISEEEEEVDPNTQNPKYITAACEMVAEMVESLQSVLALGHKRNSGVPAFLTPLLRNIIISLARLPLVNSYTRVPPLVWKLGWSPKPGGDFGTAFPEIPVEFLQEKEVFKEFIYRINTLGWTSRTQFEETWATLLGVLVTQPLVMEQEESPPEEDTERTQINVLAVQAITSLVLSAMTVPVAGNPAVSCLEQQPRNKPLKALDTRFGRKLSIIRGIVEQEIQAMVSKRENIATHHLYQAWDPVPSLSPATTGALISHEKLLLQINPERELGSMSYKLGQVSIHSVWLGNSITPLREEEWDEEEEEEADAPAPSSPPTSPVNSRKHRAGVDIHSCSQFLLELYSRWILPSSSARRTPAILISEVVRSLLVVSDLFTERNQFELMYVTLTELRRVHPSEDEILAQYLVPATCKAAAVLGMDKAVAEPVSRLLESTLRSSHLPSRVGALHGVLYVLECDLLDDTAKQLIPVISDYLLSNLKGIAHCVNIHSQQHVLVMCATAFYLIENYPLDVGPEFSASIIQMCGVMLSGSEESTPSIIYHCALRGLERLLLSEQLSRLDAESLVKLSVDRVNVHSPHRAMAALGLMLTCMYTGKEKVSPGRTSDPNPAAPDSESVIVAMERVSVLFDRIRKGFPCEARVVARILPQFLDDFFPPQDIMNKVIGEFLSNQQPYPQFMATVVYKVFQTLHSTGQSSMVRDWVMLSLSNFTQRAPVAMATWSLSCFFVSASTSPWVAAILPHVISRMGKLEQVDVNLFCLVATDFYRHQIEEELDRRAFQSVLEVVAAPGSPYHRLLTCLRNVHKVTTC
Pf apPOL block: Pf-apPOL DNA polymerase inhibition; Recombinant Pf-apPOL, molecular beacon fluorescence, 1.5 h; inhibition, % at 10 µM; AID 1794808; hit rate 0.25% among 210,000
An asterisk follows results filed as active; . = no result given; + = active, no number; ! = not confirmed by another sample. This is a sample that favours compounds with a hit; in the whole collection about 3.5% have one here. Rule as the data show it: active = inhibition above about 50%; inactive = the rest.

SMILES	mHTT-CaM PPI inh	Pf apPOL block
Cc1ccccc1NC(=O)c1cc2c(CO)cnc(C)c2oc1=N	6.0	-1.9
CCc1ccc(-c2cc(O)cc3sc(=O)oc23)cc1	73.0*	6.4
c1ccc(N=c2scc(-c3ccccc3)n2CCN2CCOCC2)cc1	26.0	1.5
CC1CCCCN1CCCNC(=O)CN1CCN(C(=O)Nc2ccc(Cl)cc2)CC1=O (centres undefined)	8.3	-2.4
Fc1ccccc1CN1CCc2nc(N3CCN(c4ncccn4)CC3)ncc2C1	100.0*	-1.4
CN1CCC(N2CCN(C(=O)c3ccc(-c4cccs4)nc3)CC2)CC1	-6.6	1.6
Nc1c(C(=O)O)sc2nc3c(cc12)CCCC3	-3.5	.
Cc1cc(C(=O)Nc2ccc(Cl)cn2)ccc1[N+](=O)[O-]	4.0	-1.0
CN1CCc2cc(C(CNC(=O)C(=O)Nc3cccc(C(F)(F)F)c3)N(C)C)ccc21 (centres undefined)	52.7*	-3.8
COc1ccc(Nc2nc(N(C)C)nc3nccnc23)cc1	54.9*	-20.5
CC(=O)Nc1ccc(C(=O)NCc2cccc(Cl)c2)c(N2CCOCC2)c1	8.8	-1.9
Cc1ccc(C2CC(c3ccccc3O)=NC3(CCN(C)CC3)N2)cc1 (centres undefined)	38.2	6.5
Nc1ccc(CCc2nc3ccc(N)cc3[nH]2)cc1	4.0	-9.7
COc1ccc(-c2cc(-c3cc(OC)ccc3O)[nH]n2)cc1	72.0*	-3.2
COc1ccc(NC(=O)C2CC(C)=CCC2C(=O)O)cc1 (centres undefined)	-0.5	-9.0
Cc1ccc(-n2ncc3c(=O)[nH]c(SCC(=O)O)nc32)cc1C	10.0	72.0*
Cn1c(=O)c(NCCc2c[nH]c3ccccc23)nc2ccncc21	100.2*	3.5
COC[C@@H]1CCCN1c1ccc2c(c1)O[C@@H](COCc1ccccc1)CN([C@@H](C)c1ccccc1)S2(=O)=O	-3.2	0.5
CN(C)c1cc(Nc2ccccc2)c2c3c(onc13)-c1ccccc1C2=O	96.0*	-1.2
COc1c(S(=O)(=O)n2nnc3ccccc32)ccc(Cl)c1Cl	87.0*!	-7.0
Fc1ccc([C@@H]2Nc3c(F)cccc3[C@@H]3C=CC[C@@H]32)cc1	-10.6	.
Cc1nc2ccc3nc(NC(=O)c4ccccc4[N+](=O)[O-])sc3c2s1	29.9	2.9
CCOc1ccc(NC(=O)C(Br)CC)cc1 (centres undefined)	-9.0	-1.7
Nc1ccc2nc(CCc3nc4ccc(N)cc4[nH]3)[nH]c2c1	35.0	-3.0
CC(C)(CC(=O)O)CC(=O)Nc1ccc(Br)c(C(F)(F)F)c1	.	-3.9
SMILES	mHTT-CaM PPI inh	Pf apPOL block
O=C(CSC1=NCCN1Cc1ccccc1)NN(Cc1c(F)cccc1Cl)c1ccccc1	.	-5.1
Cc1nc2ccc(NC(=O)CNC(=O)c3ccccc3)cc2c(=O)n1-c1ccc(Cl)cc1	11.7	1.4
Cc1ccccc1N1C(=O)NC(=O)/C(=C\c2cn(CC(=O)N3CCOCC3)c3ccccc23)C1=O	25.0	-10.8
CC1C(=O)N(Cc2cn(Cc3ccco3)nn2)CCS(=O)(=O)N1Cc1ccc(-c2ccccc2Cl)cc1 (centres undefined)	76.8*	-2.8
O=C(c1cccs1)N1CCN(C(=O)C2CCCCC2)CC1	.	-7.7
CC[C@H]1C(c2cccc(Cl)c2)=NN(c2ccccc2)[C@@H]1CO	75.4*	-0.5
CCOC(=O)Cc1csc(NC(=O)C2CN(c3nc4ccc(OC)cc4s3)C2)n1	8.3	1.4
CCCCC(=O)NC(c1ccc(N(CC)CC)cc1)c1ccc2cccnc2c1O (centres undefined)	98.0*	-13.2
CCc1ccc(CNC(=O)C2CCN(c3cc(=O)n(C)c(=O)n3CC)CC2)cc1	40.9	-4.4
N/C(=N\N=C(/N)c1ccccn1)c1ccccn1	+	-1.3
CC(=Cc1ccccc1)C=C1SC(=S)N(C(CCC(=O)O)C(=O)O)C1=O (centres undefined)	10.9	-141.6
CC(=O)Nc1cccc(N2CC(C(=O)Nc3ccc(C)cc3C)CC2=O)c1 (centres undefined)	10.4	-0.4
Fc1ccc(-c2cc3n(n2)CCCN(Cc2cccc(F)c2)C3)cc1	92.0*	-5.0
O=[N+]([O-])c1ccccc1-c1cc(-c2cc(Cl)ccc2O)n[nH]1	100.2*	2.3
Cc1cccc(NC(c2ccccc2F)c2ccc3ccc(C)nc3c2O)n1 (centres undefined)	71.0*	-3.8
Oc1ccccc1-c1cc(-c2ccccc2)no1	-10.5	-4.6
CCOc1ccc(C=C2Oc3c(ccc(O)c3CN3CC4CC(C3)c3cccc(=O)n3C4)C2=O)cc1 (centres undefined)	4.1	0.0
CC(C)CN1CCn2cc(C(=O)NCc3cccc(F)c3)nc2C1	16.1	-6.3
COC(=O)c1ccc(C=C2Oc3cc(OS(=O)(=O)c4ccc(OC)cc4)ccc3C2=O)cc1	6.1	6.4
CC1(C)C=Cc2cc(C(N)=NOC(=O)Nc3ccc(Cl)cc3Cl)ccc2O1	.	2.4
Cc1ccccc1NC(NC(=O)c1ccco1)C(=O)c1ccccc1 (centres undefined)	15.0	-4.9

Source: PubChem BioAssay
